Laboratory results from PubChem BioAssay AID540335 (Broad Institute, 2011).
Hit rate of the full screen: of about 1,300 compounds, about 270 (21%) were called active. These entries were drawn from the full list. Entries with a potency or affinity are not part of this list. Unmarked numbers belong to inactive results.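 Rule for the calls: active = dose-dependent rise or fall in viability, either side of zero, with half-maximal concentration at or below a set limit; inconclusive = flat curve at 30 to 70% viability loss, or poor fit; inactive = flat within 30% either way, or potency beyond limit.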

Experiment: A375 melanoma cell viability reduction, dose response, counter-screen for MITF modulator project, cherry-pick samples, set 2 (AID 540335);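 note: A375 human melanoma cells which do not depend on MITF; 0% = median of neutral control wells and 100% = double that signal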
Conditions: CellTiter-Glo ATP luminescence, 24 h; series mostly up to 35 µM; activity change, negative = decreased viability: at the top concentration
For COc1ccc(/C=C2\Sc3ccc(C(=O)NCCN4CCCCCC4)cc3N(C)C2=O)cc1, the “activity change, negative = decreased viability” value was -19.8%.
With Nc1c(N(CCC2=CCCCC2)C(=O)COc2ccc([N+](=O)[O-])cc2)c(=O)[nH]c(=O)n1Cc1ccccc1 the “activity change, negative = decreased viability” value was -29%.
In the case of CN1CCN(c2ccc(NC(=O)c3ccc([N+](=O)[O-])o3)cc2Cl)CC1, the “activity change, negative = decreased viability” value is reported as -1.44%.
For CN1CCN(c2ccccc2NC(=O)c2ccc([N+](=O)[O-])o2)CC1, the “activity change, negative = decreased viability” value was -26.5%.
With CC(=O)SC(C[N+](=O)[O-])c1cn(C(C)=O)c2ccccc12 (stereo unspecified) the “activity change, negative = decreased viability” value was 22.6%.
In the case of CC(C)(C)C(=O)Cn1ncc(Cl)c(Cl)c1=O, the “activity change, negative = decreased viability” value is reported as 55.4%.
In the case of C=C1C(=O)O[C@@]23[C@H]1CC[C@@H](C)[C@@H]2CC[C@@]1(C)O[C@@H]31, the “activity change, negative = decreased viability” value is reported as 2.09%.
With CCCC(=O)N1CCN(c2ccc(NC(=O)c3ccc([N+](=O)[O-])o3)cc2)CC1 the “activity change, negative = decreased viability” value was 11.4%.
With CCN(CC)CCNC(=O)c1ccc(NC(=O)c2cccc(S(=O)(=O)N3c4ccccc4CC3C)c2)cc1 (stereo unspecified) the “activity change, negative = decreased viability” value was -12.4%.
In the case of O=C(/C=C/c1ccc(Cl)c([N+](=O)[O-])c1)c1ccc(O)cc1, the “activity change, negative = decreased viability” value is reported as 24.9%.
With O=C(Nc1ccc(N2CCN(C(=O)c3ccc(Cl)cc3)CC2)cc1)c1ccc([N+](=O)[O-])o1 the “activity change, negative = decreased viability” value was 20.7%.
For O=C(N/N=C/c1ccc([N+](=O)[O-])s1)c1ccccc1Br, the “activity change, negative = decreased viability” value was -17.8%.
In the case of COc1cc(NC(=O)c2ccc([N+](=O)[O-])o2)ccc1NC(=O)c1cccs1, the “activity change, negative = decreased viability” value is reported as -28.9%.
With CN(C(=O)/C=C/c1ccc([N+](=O)[O-])s1)c1ccccc1 the “activity change, negative = decreased viability” value was -12.6%.
With Cc1scc(C(=O)N/N=C/c2ccc([N+](=O)[O-])o2)c1C the “activity change, negative = decreased viability” value was -10.2%.
With CCCCCCN1C=CC(=C2C(=O)c3ccccc3C2=O)C=C1 the “activity change, negative = decreased viability” value was -11.3%.
With O=C1CN(C(=O)Cn2ncc(Cl)c(Cl)c2=O)c2ccccc2N1 the “activity change, negative = decreased viability” value was 36.1%.
For Cc1ccc(C(=O)N/N=C/c2ccc([N+](=O)[O-])s2)cc1, the “activity change, negative = decreased viability” value was -10.8%.
In the case of Cc1ccc(C)c(C(=O)Cn2ncc(Cl)c(Cl)c2=O)c1, the “activity change, negative = decreased viability” value is reported as 78.1%.
For Clc1cccc(-c2nc(-c3ccccn3)no2)c1, the “activity change, negative = decreased viability” value was -22.9%.
With C=CCNc1nc(-c2ccccn2)nnc1-c1ccccc1 the “activity change, negative = decreased viability” value was -21.7%.
In the case of O=C(Nc1ccc(S(=O)(=O)N2CCCCCC2)cc1)c1[nH]ncc1[N+](=O)[O-], the “activity change, negative = decreased viability” value is reported as -21%.
With O=C(O)c1ccc(N/N=C/c2ccc(OC(=O)c3cccc(Cl)c3)cc2)cc1 the “activity change, negative = decreased viability” value was 1.31%.
With CC(C)CC(=O)NC(c1cccs1)c1ccc2cccnc2c1O (stereo unspecified) the “activity change, negative = decreased viability” value was -35.5%.
For O=C(CCl)Nc1ccc(Sc2ccc(NC(=O)CCl)cc2)cc1, the “activity change, negative = decreased viability” value was 75.1%.
For COc1ccccc1-c1nnc(-c2ccc(C)cc2)o1, the “activity change, negative = decreased viability” value was 7.71%.
In the case of COc1ccccc1-c1nc(-c2ccc(C)nc2OC)no1, the “activity change, negative = decreased viability” value is reported as 10.9%.
With Cn1c(SC2=CS(=O)(=O)c3ccccc32)nc2ccccc21 the “activity change, negative = decreased viability” value was -10.8%.
With CCN1CCc2c(sc(NC(=O)c3ccc(S(=O)(=O)N4CCCCCC4)cc3)c2C(=O)NC)C1 the “activity change, negative = decreased viability” value was -9.09%.
In the case of CC1(C)CC(NC(=O)c2ccc(Cl)c(S(=O)(=O)N(Cc3ccccc3)c3ccccc3)c2)CC(C)(C)N1, the “activity change, negative = decreased viability” value is reported as -56.2%.
For COc1ccc(C(C(=O)NC2CCCCC2)N(C(=O)CCl)c2ccc(OC)cc2)cc1 (stereo unspecified), the “activity change, negative = decreased viability” value was -7.56%.
For C#CC(=O)N(c1ccc(OC)cc1OC)C(C(=O)NC1CCCC1)c1cccs1 (stereo unspecified), the “activity change, negative = decreased viability” value was -6.23%.
With C(#Cc1ccccc1)C[N+]1(CC#Cc2cccc3ccccc23)CCCC1 the “activity change, negative = decreased viability” value was -24.6%.
With CCOc1ccc2nc(C)cc(Nc3cccc([N+](=O)[O-])c3)c2c1 the “activity change, negative = decreased viability” value was -48.8%.
For CC(=O)OCCNc1cc(Sc2nc3ccccc3[nH]2)c2nonc2c1[N+](=O)[O-], the “activity change, negative = decreased viability” value was 1.78%.
With O=C(Nc1cc(-c2nc3ncccc3o2)ccc1Cl)c1ccc([N+](=O)[O-])o1 the “activity change, negative = decreased viability” value was -5.78%.
For O=C(O)c1cccc(N/N=C/c2ccc(OC(F)(F)F)cc2)c1, the “activity change, negative = decreased viability” value was 14.9%.
With O=C(Cn1ncc(Cl)c(Cl)c1=O)NCC1CCCCC1 the “activity change, negative = decreased viability” value was -26.7%.
In the case of O=C(CSc1ccccn1)c1ccc2c(c1)OCO2, the “activity change, negative = decreased viability” value is reported as 9.9%.
For COc1ccc(C(=O)/C=C(\C)Nc2ccc3c(c2)OCO3)cc1, the “activity change, negative = decreased viability” value was 0.308%.
In the case of Cc1cc(C(=O)CN2C(=O)c3ccccc3S2(=O)=O)c(C)n1-c1ccccc1, the “activity change, negative = decreased viability” value is reported as 6.79%.
With Cc1cccnc1NC(=O)NC(=O)c1ccc(C(C)(C)C)s1 the “activity change, negative = decreased viability” value was 3.2%.
With COc1ccc(CCn2c(=S)[nH]c3cc(C(=O)NCc4ccco4)ccc3c2=O)cc1OC the “activity change, negative = decreased viability” value was -33.1%.
In the case of Cc1cc(C)c2sc(N(CCCN(C)C)C(=O)COc3ccc(Cl)cc3)nc2c1, the “activity change, negative = decreased viability” value is reported as -86.6%.
With CN(C)CCCNc1nc2sc3c(c2c(=O)n1CCc1ccccc1)CCCCC3 the “activity change, negative = decreased viability” value was -16.3%.
With COc1ccc(-n2cc(-c3ccc(C)cc3)[n+]3c2SCC3)cc1 the “activity change, negative = decreased viability” value was -17.9%.
For O=C(NCC1CCCCC1)C1(CC2CC(c3cccc(Br)c3)=NO2)CCNCC1 (stereo unspecified), the “activity change, negative = decreased viability” value was -96.6%.
In the case of Cc1ccc(C(C)C)c(OCc2nn(CC(=O)c3ccc(Cl)cc3)c3[n+]2CCCCC3)c1, the “activity change, negative = decreased viability” value is reported as -95.6%.
In the case of CCOC(=O)N1C(=O)[C@@](CC)(c2ccccc2)N1C(=O)OCC, the “activity change, negative = decreased viability” value is reported as 4.08%.
With O=C(N/N=C/c1ccc([N+](=O)[O-])o1)c1ccccc1-n1cccc1 the “activity change, negative = decreased viability” value was -22.6%.
In the case of COC(=O)C1=C(C)N(Cc2ccccc2)C(=NCC(C)C)N[C@H]1c1cccc(C(F)(F)F)c1, the “activity change, negative = decreased viability” value is reported as -96.9%.
